Compounds without any hit were thinned out: in the full panel of roughly 83,000, 20% have a hit.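 Negative percent growth values reflect cell death: -40 means 40% of the cells present at the start died, and -100 means all died.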 Activity calls are given as the source filed them. How the source made its calls: active means growth percent below 10; inactive means the rest.
Experiments:
Assay in all cases: NCI-60 one-dose screen, 48 h (100 = growth as untreated, 0 = no growth, -100 = all killed)
Conditions in all cases: 10 µM unless noted
SK-MEL-2 melanoma = test system: SK-MEL-2 melanoma
EKVX NSCLC = test system: EKVX NSCLC
SN12C renal = test system: SN12C renal
UO-31 renal = test system: UO-31 renal
TK-10 renal = test system: TK-10 renal
ACHN renal = test system: ACHN renal
CAKI-1 renal = test system: CAKI-1 renal
A498 renal = test system: A498 renal
CCRF-CEM leukemia = test system: CCRF-CEM leukemia
MOLT-4 leukemia = test system: MOLT-4 leukemia

Measured: growth

CCN(CC)c1ccc(C(=O)c2ccc(N(CC)CC)cc2)cc1
inactive: SK-MEL-2 melanoma 18.7% | EKVX NSCLC 55% | SN12C renal 40.8% | UO-31 renal 60.4% | TK-10 renal 35.1% | ACHN renal 53.1% | CAKI-1 renal 43.4% | A498 renal 41.1% | CCRF-CEM leukemia 19.8% | MOLT-4 leukemia 24.3%

C=CCNc1nc(NN2C(=O)c3cccc4cccc(c34)C2=O)nc(-n2cnc3ccccc32)n1
inactive: SK-MEL-2 melanoma 98.9% | EKVX NSCLC 62.8% | SN12C renal 60.4% | UO-31 renal 14.3% | TK-10 renal 102% | ACHN renal 64.8% | CAKI-1 renal 51.5% | A498 renal 32.4% | CCRF-CEM leukemia 83.8% | MOLT-4 leukemia 56%

Cc1ccc(-c2cc(-c3cccnc3)[nH]c(=O)c2C#N)cc1
inactive: SK-MEL-2 melanoma 120% | EKVX NSCLC 101% | SN12C renal 104% | UO-31 renal 84.1% | TK-10 renal 116% | ACHN renal 103% | CAKI-1 renal 87% | A498 renal 82.4% | CCRF-CEM leukemia 101% | MOLT-4 leukemia 115%

COc1ccc(/C=N\NC(=O)c2cc(-c3ccc(Br)cc3)n(-c3ccc(S(N)(=O)=O)cc3)n2)cc1
active: A498 renal -6.38%
inactive: SK-MEL-2 melanoma 54.3% | EKVX NSCLC 61.2% | SN12C renal 63% | UO-31 renal 50.1% | TK-10 renal 29.1% | ACHN renal 44.3% | CAKI-1 renal 26.3% | CCRF-CEM leukemia 55.6% | MOLT-4 leukemia 62.3%

NC(N)=NN=C(c1ccccc1)c1ccccc1
inactive: SK-MEL-2 melanoma 39.3% | EKVX NSCLC 65.3% | SN12C renal 51.3% | UO-31 renal 63.6% | TK-10 renal 46.1% | ACHN renal 48.1% | CAKI-1 renal 50.4% | A498 renal 34% | CCRF-CEM leukemia 27.7% | MOLT-4 leukemia 31.8%

COc1ccc2c(c1)C(=O)/C(=C/c1ccc(OCC(=O)Nc3nccs3)cc1)O2
inactive: SK-MEL-2 melanoma 112% | EKVX NSCLC 32.7% | SN12C renal 48.2% | TK-10 renal 93.9% | ACHN renal 49% | A498 renal 99.7%
active: UO-31 renal -80.8% | CAKI-1 renal -78.4% | CCRF-CEM leukemia -73.8% | MOLT-4 leukemia -72.9%

CC1=C([Se]CC(OC(=O)CC[Se]c2ccccc2)C(=O)NCCCCCC(=O)OCc2ccccc2)C(=O)c2ccccc2C1=O (stereo not given)
active: CCRF-CEM leukemia 9.75%
inactive: SK-MEL-2 melanoma 47.8% | EKVX NSCLC 27.1% | SN12C renal 13.4% | UO-31 renal 15.4% | TK-10 renal 40.9% | ACHN renal 23.8% | CAKI-1 renal 32.2% | A498 renal 71.9% | MOLT-4 leukemia 17.1%

Cc1ccc(-n2nc3c(c(C#N)c2=O)CC(c2ccccc2Cl)C([N+](=O)[O-])=C3O)cc1 (stereo not given)
inactive: SK-MEL-2 melanoma 99.2% | EKVX NSCLC 90.2% | SN12C renal 108% | UO-31 renal 78.4% | TK-10 renal 123% | ACHN renal 100% | CAKI-1 renal 84% | A498 renal 85.9% | CCRF-CEM leukemia 84.3% | MOLT-4 leukemia 77.1%

Cc1ccc(S(=O)(=O)NCC[C@@H]2C[C@H]2c2cc3ccccc3s2)cc1
inactive: SK-MEL-2 melanoma 111% | EKVX NSCLC 95% | SN12C renal 91.6% | UO-31 renal 84% | TK-10 renal 110% | ACHN renal 102% | CAKI-1 renal 79.6% | A498 renal 81.7% | CCRF-CEM leukemia 96.4% | MOLT-4 leukemia 92.6%

Cc1ccc2c(c1)Sc1c(ccc3ccccc13)N2
inactive: SK-MEL-2 melanoma 116% | EKVX NSCLC 72.8% | SN12C renal 81.8% | UO-31 renal 60.1% | TK-10 renal 127% | ACHN renal 64.5% | CAKI-1 renal 73.4% | A498 renal 91.7% | CCRF-CEM leukemia 67.6% | MOLT-4 leukemia 32.4%

OC(c1cccc(-n2ccc(C(F)(F)F)n2)c1)c1cnccc1NC1CCCCCC1 (stereo not given)
active: ACHN renal -32.2% | CCRF-CEM leukemia 8.54% | MOLT-4 leukemia -14.2%
inactive: SK-MEL-2 melanoma 27.1% | EKVX NSCLC 72.6% | SN12C renal 47.8% | UO-31 renal 41.5% | TK-10 renal 86.7% | CAKI-1 renal 66.5% | A498 renal 60.4%

COc1ccc(-c2nc(SCCC(C)C)nc(N/N=C\c3cccc(Cl)c3)c2C#N)cc1
inactive: SK-MEL-2 melanoma 98.3% | EKVX NSCLC 77.3% | SN12C renal 41.9% | UO-31 renal 48.9% | TK-10 renal 47.1% | ACHN renal 17.9% | CAKI-1 renal 61% | A498 renal 42.5% | CCRF-CEM leukemia 50% | MOLT-4 leukemia 74.7%

O=C(CSc1nccc(Nc2ccc(S(=O)(=O)Nc3nccs3)cc2)n1)c1ccc(F)cc1
inactive: SK-MEL-2 melanoma 105% | EKVX NSCLC 97.5% | SN12C renal 110% | UO-31 renal 75.8% | TK-10 renal 110% | ACHN renal 103% | CAKI-1 renal 96.4% | A498 renal 109% | CCRF-CEM leukemia 108% | MOLT-4 leukemia 115%

Cc1ccc(C2SCC(=O)N2Cc2ccccc2)cc1 (stereo not given)
inactive: SK-MEL-2 melanoma 100% | EKVX NSCLC 89.5% | SN12C renal 94.8% | UO-31 renal 83.8% | TK-10 renal 99.5% | ACHN renal 100% | CAKI-1 renal 84.4% | A498 renal 109% | CCRF-CEM leukemia 79.2% | MOLT-4 leukemia 84%

Cc1nc2ccccc2c(/C=C/c2ccc(Cl)cc2)c1C(=O)/C=C/c1ccc(F)cc1
inactive: EKVX NSCLC 29.9% | TK-10 renal 43.3%
active: SK-MEL-2 melanoma 3.88% | SN12C renal -10.2% | UO-31 renal -79.4% | ACHN renal 3.87% | CAKI-1 renal -10.1% | A498 renal -4.11% | CCRF-CEM leukemia 6.9% | MOLT-4 leukemia 4%

CC(C)Sc1nc(NNC(N)=S)c(C#N)c(-c2ccc(F)cc2)n1
inactive: SK-MEL-2 melanoma 103% | EKVX NSCLC 96.7% | SN12C renal 96.1% | UO-31 renal 79.7% | TK-10 renal 96.3% | ACHN renal 94.3% | CAKI-1 renal 88.8% | A498 renal 61.7% | CCRF-CEM leukemia 93.2% | MOLT-4 leukemia 95.7%

O=C1CCC2=C3C4CCCCC4C(=O)C4CCCC(OC2C1)C34 (stereo not given)
inactive: EKVX NSCLC 97.2% | SN12C renal 14.1% | TK-10 renal 64.3% | A498 renal 104% | CCRF-CEM leukemia 15.6%
active: SK-MEL-2 melanoma 3.05% | UO-31 renal -43.5% | ACHN renal -23.3% | CAKI-1 renal -27.2% | MOLT-4 leukemia 7.03%

COc1ccc(NC(=O)CSc2nnc(-c3cc(-c4ccccc4)nc4ccccc34)n2-c2ccccc2)cc1
inactive: SK-MEL-2 melanoma 102% | EKVX NSCLC 78.1% | SN12C renal 88.9% | UO-31 renal 67% | TK-10 renal 117% | ACHN renal 94.6% | CAKI-1 renal 80% | A498 renal 74.3% | CCRF-CEM leukemia 86.9% | MOLT-4 leukemia 80.2%

COCCc1ccc(OCC(O)CNC(C)C)cc1 (stereo not given)
inactive: SK-MEL-2 melanoma 108% | EKVX NSCLC 96% | SN12C renal 109% | UO-31 renal 79.4% | TK-10 renal 110% | ACHN renal 108% | CAKI-1 renal 96.4% | A498 renal 103% | CCRF-CEM leukemia 96% | MOLT-4 leukemia 91.4%

Cc1nn(-c2ccccc2)c(Cl)c1/C=C(/NC(=O)c1ccccc1)c1nc2ccccc2[nH]1
inactive: SK-MEL-2 melanoma 111% | EKVX NSCLC 94.4% | SN12C renal 91.2% | UO-31 renal 80.2% | TK-10 renal 106% | ACHN renal 92.4% | CAKI-1 renal 84.1% | A498 renal 88.2% | CCRF-CEM leukemia 86.5% | MOLT-4 leukemia 79.9%

COc1cccc(/C=C/C(=O)c2c(C)nc3ccccc3c2/C=C/c2ccc(C)cc2)c1OC
inactive: SK-MEL-2 melanoma 77.2% | EKVX NSCLC 80.8% | SN12C renal 52.1% | UO-31 renal 54.3% | TK-10 renal 118% | ACHN renal 52.9% | CAKI-1 renal 57% | A498 renal 73.8% | CCRF-CEM leukemia 16.6% | MOLT-4 leukemia 11.3%

CCCCN(CCCC)CC(C)(C)C(O)c1ccc(OC)c2ccccc12 (stereo not given)
inactive: SK-MEL-2 melanoma 76.7% | EKVX NSCLC 44% | SN12C renal 46.7% | UO-31 renal 34.1% | TK-10 renal 51.4% | ACHN renal 56.5% | CAKI-1 renal 23.1% | A498 renal 59.3% | CCRF-CEM leukemia 50% | MOLT-4 leukemia 27.6%

C[C@@H]1N=C(c2ccc3ccccc3n2)Nc2nc3ccccn3c2C1=O
inactive: SK-MEL-2 melanoma 109% | EKVX NSCLC 77.7% | SN12C renal 95.6% | UO-31 renal 70.1% | TK-10 renal 142% | ACHN renal 85.7% | CAKI-1 renal 82.1% | A498 renal 108% | CCRF-CEM leukemia 115% | MOLT-4 leukemia 100%

O=c1ccn2nc3ccccc3c2[nH]1
inactive: SK-MEL-2 melanoma 108% | EKVX NSCLC 63.6% | SN12C renal 84.8% | UO-31 renal 76.6% | TK-10 renal 121% | ACHN renal 91.1% | CAKI-1 renal 89.4% | A498 renal 125% | CCRF-CEM leukemia 118% | MOLT-4 leukemia 108%

C#Cc1cccc(NC(=O)c2ccc(NC(=O)CCl)cc2)c1
inactive: SK-MEL-2 melanoma 31.3% [8.25 µM] | EKVX NSCLC 104% [8.25 µM] | A498 renal 65% [8.25 µM] | CCRF-CEM leukemia 12.1% [8.25 µM] | MOLT-4 leukemia 14% [8.25 µM]
active: SN12C renal -78.4% [8.25 µM] | UO-31 renal -99.2% [8.25 µM] | TK-10 renal -63.2% [8.25 µM] | ACHN renal -98.2% [8.25 µM] | CAKI-1 renal 9.54% [8.25 µM]

O=c1[nH][n+](-c2ccc(Cl)cc2)no1
inactive: SK-MEL-2 melanoma 75.4% | EKVX NSCLC 60.6% | SN12C renal 73.5% | UO-31 renal 27% | TK-10 renal 70.8% | ACHN renal 40.7% | CAKI-1 renal 18.5% | A498 renal 82.6% | CCRF-CEM leukemia 55.3% | MOLT-4 leukemia 44.4%

COc1cccc2c1C(=O)c1c(O)c3c(c(O)c1C2=O)CC(O)(/C(C)=N/NC(=O)CCCCC(=O)N/N=C(\C)C1(O)Cc2c(O)c4c(c(O)c2C(OC2CC(N)C(O)C(C)O2)C1)C(=O)c1c(OC)cccc1C4=O)CC3OC1CC(N)C(O)C(C)O1 (stereo not given)
active: SK-MEL-2 melanoma -56.9% [5 µM] | EKVX NSCLC -16.2% [5 µM] | SN12C renal -2.85% [5 µM] | UO-31 renal -16.9% [5 µM] | TK-10 renal -29.5% [5 µM] | ACHN renal -33.6% [5 µM] | CAKI-1 renal -40% [5 µM] | A498 renal -84.5% [5 µM] | CCRF-CEM leukemia -26.4% [5 µM] | MOLT-4 leukemia -46.8% [5 µM]

From PubChem BioAssay (NCI)
